The subject of test [1] is MILI (PIWIL2) piRISC loaded with L1MC piRNA (26 nt). The test can be described thus: pre-steady-state target cleavage rate (min^-1); guide: L1MC piRNA 5'p-UAACUAAAUACUAUGCAAGCUGUAGG; higher = faster piRNA-guided slicing of the target. Summed up:
(§1)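 A transcribed, DNA-blocked target RNA library […] was incubated at 33 °C for 0–8 or 0–960 min with 1 nM active affinity-purified piRISC carrying one synthetic guide, in HEPES–potassium acetate buffer with or without 500 nM GTSF1 partner protein. Uncleaved targets were then sequenced and normalised to depth and to weakly complementary targets. Data from three trials were pooled, with k3 capped at 0.0001 min^-1, and a burst-and-steady-state fit yielded the pre-steady-state cleavage rate.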

Test [2] concerns EfPiwi piRISC loaded with L1MC piRNA (26 nt). The test can be described thus: pre-steady-state target cleavage rate (min^-1); auxiliary factor: 500 nM Ephydatia muelleri Gtsf1; guide: L1MC piRNA 5'p-UAACUAAAUACUAUGCAAGCUGUAGG; MIWI and MILI are mouse PIWI proteins and EfPiwi is from a freshwater sponge; tags in brackets are library labels; higher = faster piRNA-guided slicing of the target. Summed up: as §1
Where [3] appears, read: auxiliary factor: 500 nM mouse GTSF1.
Setting [4] is: auxiliary factor: none (no GTSF1).

± gives the standard deviation.

As for UCCUGGUUCAGCUUGCAUAGUAUUUAGUAA, the entries for the “pre-steady-state target cleavage rate” value in test [1] (setting [3]), in test [1] (setting [4]) and in test [2] were 0.144 ± 0.028, 0.00573 ± 0.0029 and 0.00696 ± 0.0035, respectively.

Take UCCUGCUACAGCUUGGUUAGUAUUUAGUAA: the “pre-steady-state target cleavage rate” value in test [1] (setting [3]) turned out to be 0.148 ± 0.021; in test [1] (setting [4]), 0.00357 ± 0.0022; in test [2] it was 0.00273 ± 0.0024.

In the case of UCCUGGAAGCAGCUUGCAUAGUAUUUAGUUA, the “pre-steady-state target cleavage rate” value turned out to be 0.259 ± 0.016 in test [1] (setting [3]), 0.0136 ± 0.0032 in test [1] (setting [4]) and 0.0569 ± 0.013 in test [2].

For UCCUGGAUGAGCUUGCAUAGUUUUUAGUUA, the “pre-steady-state target cleavage rate” value came out at 0.0248 ± 0.0073 in test [1] (setting [3]), 0.00471 ± 0.0024 in test [1] (setting [4]) and 0.00485 ± 0.002 in test [2].

Turning to UCCUCCUAGAGCAUGCAUAGUAUUUAGUUA, the “pre-steady-state target cleavage rate” value is 0.2 ± 0.019 in test [1] (setting [3]), 0.00564 ± 0.0018 in test [1] (setting [4]) and 0.0163 ± 0.0058 in test [2].

For the sequence UCCUGGAACAGCUUGCAUAGUAUUAAGUUA, the results for the “pre-steady-state target cleavage rate” value in test [1] (setting [3]), in test [1] (setting [4]) and in test [2] were 0.212 ± 0.024, 0.00457 ± 0.0019 and 0.00549 ± 0.0022, respectively.

In the case of UCCUGGAUGUCCUUGCAUAGUAUUUAUUUA, the “pre-steady-state target cleavage rate” value in test [1] (setting [3]) is 0.0674 ± 0.018; in test [1] (setting [4]), 0.00292 ± 0.0029; in test [2], 0.00464 ± 0.0036.

For the sequence UCCUGGAUCAGCAUGCAUAGUAUAUAGUUA, the “pre-steady-state target cleavage rate” value in test [1] (setting [3]) was found to be 0.297 ± 0.018; in test [1] (setting [4]), 0.00579 ± 0.0027; in test [2], 0.00329 ± 0.0028.

UCCUGCUACAGCUUCAUAGUAUUUAGUUA: the “pre-steady-state target cleavage rate” value came to 0.231 ± 0.019 in test [1] (setting [3]), 0.00508 ± 0.0025 in test [1] (setting [4]) and 0.00994 ± 0.0031 in test [2].

As to UCCUGGAUCUCCUUGCAUAGUAUUUAGUAA, the “pre-steady-state target cleavage rate” value in test [1] (setting [3]) is 0.203 ± 0.024; in test [1] (setting [4]), 0.00367 ± 0.0019; in test [2] it was 0.00383 ± 0.0026.

With UCCUCCUACAGAUUGCAUAGUAUUUAGUUA, the “pre-steady-state target cleavage rate” value in test [1] (setting [3]) stood at 0.236 ± 0.014; in test [1] (setting [4]), 0.00814 ± 0.0018; in test [2] it was 0.0555 ± 0.014.

In the case of UCCUGGUAAGCUUGCAUAGUAUUUAGUUA, the figures for the “pre-steady-state target cleavage rate” value in test [1] (setting [3]), in test [1] (setting [4]) and in test [2] were 0.273 ± 0.017, 0.0137 ± 0.0032 and 0.0168 ± 0.0044, respectively.

Take UCCUCCAACAGCUUGGAUAGUAUUUAGUUA: the “pre-steady-state target cleavage rate” value was found to be 0.269 ± 0.0097 in test [1] (setting [3]), 0.00646 ± 0.0021 in test [1] (setting [4]) and 0.0467 ± 0.011 in test [2].

On to UCCUGCUACACCUUGCUUAGUAUUUAGUUA, for which the “pre-steady-state target cleavage rate” value in test [1] (setting [3]) stood at 0.2 ± 0.017; in test [1] (setting [4]) it was 0.00572 ± 0.0028; in test [2], 0.00903 ± 0.0035.

UCCUCCAUCAGCUUGCAUAGUAUUUAGUUA: the “pre-steady-state target cleavage rate” value in test [1] (setting [3]) turned out to be 0.248 ± 0.018; in test [1] (setting [4]) it was 0.00673 ± 0.002; in test [2] it was 0.0155 ± 0.005.

On to UCCUGCUACAGUUGCAUAGUAUUUAGUUA, for which the results for the “pre-steady-state target cleavage rate” value in test [1] (setting [3]), in test [1] (setting [4]) and in test [2] were 0.256 ± 0.019, 0.0103 ± 0.0022 and 0.0766 ± 0.022, respectively.

As for UCCUGGAACAGGUUGCAUAGUAUUUAGUAA, the “pre-steady-state target cleavage rate” value in test [1] (setting [3]) turned out to be 0.232 ± 0.02; in test [1] (setting [4]), 0.00824 ± 0.0023; in test [2], 0.00828 ± 0.0031.

As to UCCUGCUACAGCUUGCAAUGUAUUUAGUUA, the figures for the “pre-steady-state target cleavage rate” value in test [1] (setting [3]), in test [1] (setting [4]) and in test [2] were 0.0986 ± 0.014, 0.00809 ± 0.002 and 0.00312 ± 0.0024, respectively.

As for UCCUGGAUCGGCUUGCAUAGUAUUUAGUUA, the “pre-steady-state target cleavage rate” value in test [1] (setting [3]) amounted to 0.261 ± 0.016; in test [1] (setting [4]), 0.0131 ± 0.0022; in test [2], 0.0523 ± 0.0092.

The values above are taken from the supplement of paper PMC10338343.
